# Anthrax LT inh – qHTS Assay for Anthrax Lethal Toxin Internalization; AID 912, 2007; Cells, anthrax lethal toxin internalization, FRET ratio (460/530); Potency, µM (series often up to 40 µM), inactives show at the top dose activity change, negative = inhibition, hits mostly inhibitors; hit rate 0.67% among 70,000; note: % is set by controls: 0 for no effect and ±100 for the full control effect; nearly all actives have a fitted effect of over 50% in size
# AmpC nodet inh – Promiscuous and Specific Inhibitors of AmpC Beta-Lactamase (assay without detergent). AmpC nitrocefin hydrolysis, absorbance 480 nm, no detergent. Potency, µM (highest dose often 28.7 µM), for inactives: at the top dose activity change, negative = inhibition. hit rate 1.8% among 71,000. AID 585, 2007; note: % of control where 0% means no effect
# Target sequence (P00811 whole entry, looked up): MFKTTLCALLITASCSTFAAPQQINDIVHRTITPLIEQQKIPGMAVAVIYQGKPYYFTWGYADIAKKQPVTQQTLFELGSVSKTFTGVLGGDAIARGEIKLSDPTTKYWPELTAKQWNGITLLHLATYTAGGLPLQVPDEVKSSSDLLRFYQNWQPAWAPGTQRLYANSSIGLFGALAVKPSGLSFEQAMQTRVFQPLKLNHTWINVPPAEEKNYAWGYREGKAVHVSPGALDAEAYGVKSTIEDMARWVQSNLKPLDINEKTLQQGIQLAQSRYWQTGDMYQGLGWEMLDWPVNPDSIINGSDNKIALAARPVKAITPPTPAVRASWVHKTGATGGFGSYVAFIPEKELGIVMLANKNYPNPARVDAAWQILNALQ
#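 AmpC in 20 mM phosphate buffer pH 7.0 was preincubated 15 min at room temperature with compounds. Nitrocefin (800 uM stock) was then added and hydrolysis followed at 480 nm every 20 s for 4 min.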
# AmpC det inh – Promiscuous and Specific Inhibitors of AmpC Beta-Lactamase (assay with detergent); hit rate 0.09% among 71,000; Potency, µM (highest dose often 28.7 µM), inactives show top-dose activity change, negative = inhibition; P00811; purified AmpC, nitrocefin hydrolysis with detergent; active = well fitted curve in the direction sought with a large enough effect; inconclusive = small, poorly fitted or top-dose-only effect; note: % is set by controls: 0 for no effect and ±100 for the full control effect
#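 E. coli AmpC (5.3 nM) in 20 mM phosphate pH 7.0 with 0.01% Triton X-100, preincubated 15 min RT with compound; nitrocefin (2 uL of 800 uM stock) hydrolysis followed by 480 nm absorbance every 20 s over 4 min.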
# SmPrx2 inh – Schistosoma Mansoni Peroxiredoxins (Prx2) | hit rate 0.07% among 65,000 | Potency, µM | S. mansoni Prx2 activity coupled to TGR/GSH (TGR is thioredoxin glutathione reductase), NADPH fluorescence loss, qHTS
#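 Prx2 inhibition was measured as reduced NADPH consumption when electrons flowed from NADPH through TGR and glutathione to Prx2 and H2O2. Plates were read kinetically over 8 min; enzyme reagents were held at 4 deg C during dispensing.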
# Starred values were filed as active, the others as inactive; ? = inconclusive; / = not tested or not shown; ! = a repeat was not active; [ ] = another dose, or the depositor's remark. In the library only some 2.4% were active in any assay of this set; here they are far more common. Unless noted, calls come from the whole dose curve. Potency is the fitted concentration of half-maximal effect.
SMILES,Anthrax LT inh,AmpC nodet inh,AmpC det inh,SmPrx2 inh
CC1(C)S[C@@H]2[C@H](NC(=O)Cc3ccccc3)C(=O)N2[C@@H]1C(=O)O,-1%[8 µM],5%[5.75 µM],-3%[5.75 µM],>57
O=C1CCc2cc(S(=O)(=O)NC(Cc3ccccc3)C(=O)NC3CCCCC3)ccc2N1 (stereo unspecified),16%,4µM*[single pt active],11%,>57
O=C(Cn1ncc2c(=O)oc3ccccc3c21)N(Cc1ccco1)C1CCCCC1,-15%,3.2µM*[single pt active],10%,>57
OC(COc1ccc(Cl)c2ccccc12)CN1CCN(c2ccccn2)CC1 (stereo unspecified),10µM*,84%,7%,>57
CCOc1ccc(C(=O)Nc2cc(C)on2)cc1,-4%,0%,7%,/
Cn1c(=O)oc2cc(S(=O)(=O)N3CCCC(C(=O)N4CCc5ccccc5C4)C3)ccc21 (stereo unspecified),?,56%,13%,>57
CCOC(=O)C1[C@H]2C(=O)N(C(C)c3ccc(OC)cc3)C[C@]23C=C[C@H]1O3 (stereo partly specified),?,-11%,-2%,>57
COc1ccc(-c2nc(CS(=O)CC(=O)N3CCCC3)c(C)o2)cc1 (stereo unspecified),15%,4µM*[single pt active],14%,>57
COc1ccc(-c2oc3cc(OC)c(OC(C)=O)c(OC)c3c(=O)c2OC)cc1OC(C)=O,?,18%,0%,37*
CC(=O)n1cc(-c2ccncc2)c2ccccc21,15%,3.2µM*[single pt active],10%,>57
O=C(NCCN1CCCCCC1)c1ccc(CS(=O)(=O)c2ccc(Br)cc2)o1,?,4µM*[single pt active],8%,>57
O=C(O)/C(Cc1ccc([N+](=O)[O-])cc1)=N/O,4%[8 µM],-4%[5.75 µM],-1%[5.75 µM],>57
c1ccc(C(CN2CCOCC2)c2ccccc2)cc1,3%,19%,-3%,>57
CCN(CC)CCCn1c(-c2ccccc2)nc2c(N3CCOCC3)nc(C)nc21,13%,26%,12%,/
Brc1ccc(-c2noc(CCc3ccccc3)n2)o1,?,4µM*[single pt active],10%,>57
O=C(c1ccccc1C(=O)N1CCN(c2ccccc2F)CC1)N1CCN(c2ccccc2F)CC1,-14%,129%,-1%,/
CCCn1c(=O)[nH]c2nc(-c3ccc(S(=O)(=O)O)cc3)[nH]c2c1=O,-22%,1%,-7%,>57
O=C=NC1CCCCC1,-3%,-3%,14%,/
CSc1nnc(Cn2c(=O)sc3ccccc32)n1C,-12%,4µM*[single pt active],12%,>57
CCN1CCN(C(=O)c2cc3c(s2)-c2ccccc2S(=O)(=O)C3)CC1,-14%,4µM*[single pt active],15%,>57
Cc1nn2c(=O)cc(CSc3nc4ccccc4[nH]3)nc2s1,8%,4µM*[single pt active],13%,>57
CSc1ccc2c(c1)N(CC[C@H]1CCCCN1C)c1ccccc1S2,10µM*,68%[12.8 µM],1%[12.8 µM],>57
N#CC(C#N)=NNc1ccc2cn[nH]c2c1,-11%[8 µM],-1%[5.75 µM],-4%[5.75 µM],/
COc1ccccc1CNc1nc(-c2ccc(N(C)C)cc2)nc2ccccc12,?,-5%,5%,>57
O=C(Nc1nnc(C2CC2)s1)c1cccc(S(=O)(=O)N2CCc3ccccc32)c1,1%,10µM*,-2%,>57
SMILES,Anthrax LT inh,AmpC nodet inh,AmpC det inh,SmPrx2 inh
O=C(CCCOc1ccccc1)Nc1nnc(C2CCCO2)s1 (stereo unspecified),0%,10µM*[single pt active],13%,>57
Cc1cccc2ccccc12,-7%,-1%,8%,/
O=C(NCc1cccnc1)c1ccccc1Br,-2%,3%,-1%,>57
Cn1c(C(=O)N2CCN(c3ccccc3F)CC2)cc2c(=O)n(C)c3ccccc3c21,-3%,4µM*[single pt active],13%,>57
CCCC(c1cc(C(C)(C)C)c(O)cc1C)c1cc(C(C)(C)C)c(O)cc1C,?,4µM*[single pt active],-2%[5.75 µM],>57
COc1cccc(C2CC(c3cccc(OC)c3)n3nc(N)nc3N2)c1 (stereo unspecified),3%,4µM*[single pt active],12%,>57
CCOc1ccc(-c2nnc(SCC(=O)N3CCN(c4ccccc4)CC3)o2)cc1,1%,-3%,6%,>57
[Cd+2].[Cl-].[Cl-],?,-8%,10%,/
CN(C)S(=O)(=O)c1ccc(-c2ccccc2)cc1,7.9µM*,-4%,8%,/
NCCC1([N+](=O)[O-])CCNCC1,?,-5%[5.75 µM],0%[5.75 µM],>57
COc1cccc(-c2cncnc2NCc2ccccc2)c1,?,13µM*,10µM*,>57
CC(C)C[C@H](NC(=O)[C@@H](NC(=O)N[C@@H](Cc1ccccc1)C(=O)O)[C@H]1CCN=C(N)N1)C(=O)N[C@H](C=O)Cc1ccccc1,?,69%,0%,>57
CCCOc1ccc(Cc2nn3c(=O)/c(=C/c4ccco4)sc3nc2=O)cc1,-1%,10µM*[single pt active],-2%,>57
COc1cccc(C2CC(c3ccccc3Cl)Nc3nc(N)nn32)c1 (stereo unspecified),-8%,64%,-3%,>57
N#Cc1sc2nc(-c3ccccc3)cc(-c3ccco3)c2c1N,?,6.3µM*,-1%,>57
OCCN1CCN(CCCN2c3ccccc3Sc3ccc(Cl)cc32)CC1,25µM*!,124%[12.8 µM],0%[12.8 µM],>57
COc1ccc(NC(=O)Nc2nnc(N3CCC(C)CC3)s2)cc1OC,-1%,4µM*[single pt active],18%,>57
CC(=O)Nc1nc(-c2ccc(Br)s2)cs1,-2%,13µM*,13%,>57
O=C(O)c1c2c(c(O)c3c1CN(C1CCCCC1)CO3)OCN(C1CCCCC1)C2,-4%[8 µM],4%[5.75 µM],12%[5.75 µM],>57
Cc1ccc(-c2csc(NC(=O)c3cccc(S(=O)(=O)N4CCN(C)CC4)c3)n2)cc1,-24%,134%,11%,>57
COc1ccccc1S(=O)Cc1ccc(C(=O)NC2CCCC2)o1 (stereo unspecified),-19%,4µM*[single pt active],11%,>57
O=c1oc2ccccc2c(O)c1/C=N/c1nc(-c2ccc(O)c(O)c2)cs1,-27%[8 µM],-26%[5.75 µM],-6%[5.75 µM],/
COc1ccc2nc3sc(C(=O)NCc4cccs4)c(N)c3cc2c1,2%,13µM*,28%,>57
CCOc1ccc(Cn2nnc(C(=O)NCc3ccc(OC)cc3)c2N)cc1,-16%,4µM*[single pt active],15%,>57
CCOc1ccc(-n2c(CC)nc3ccccc3c2=O)cc1,-17%,3.2µM*[single pt active],12%,>57
CC(C)[C@@H]1OC(=O)C=CC=CC=CC=CC=CC[C@@H](O)[C@H](C)[C@@H](O)C[C@H](O)C[C@H](O)C[C@H](O)C[C@H](O)C[C@H](O)C[C@H](O)C=C[C@@H]1C,0%[8 µM],39%[5.75 µM],-4%[5.75 µM],>57
